{"source": "ChEMBL document CHEMBL3433997", "about": "“St. Jude Leishmania screening dataset” (2016)"}
{"molecular_target": "Hexose transporter 1 (Plasmodium falciparum) (UniProt O97467)", "experiment": "ST_JUDE_LEISH: Cytotoxicity at 2uM final concentration against transgenic Leishmania Mexicana promastigotes LmPfHT that are glucose transport deficient and complemented with the Plasmodium falciparum hexose transporter. Activity is measured by DNA content using SYBR green in vitro", "assay_type": "functional", "units": {"inhibition": "%"}}
{"smiles": "COc1ccc(-c2ccc(NC(=O)c3ccc(C#N)cc3)c(F)c2)cc1CN(C)CCN(C)C", "inhibition": -0.56}
{"smiles": "O=C(Nc1ccc(F)cc1)N1CCCN(c2ccnc3cc(Cl)ccc23)CC1", "inhibition": 0.34}
{"smiles": "Cc1cccc2nc(-c3cccc(-c4cccc(NC(=O)COc5ccccc5C(N)=O)c4)c3)[nH]c12", "inhibition": 3.3}
{"smiles": "O=C(CSc1nc(-c2ccccc2Cl)ns1)Nc1cccc(F)c1", "inhibition": -0.93}
{"smiles": "OCCNc1nc(Nc2cccc(O)c2)nc2ccccc12", "inhibition": 3.14}
{"smiles": "CCc1cc2c(cc1CC)CC(NC[C@@H](O)c1ccc(O)c3[nH]c(=O)ccc13)C2", "inhibition": 1.76}
{"smiles": "CCCC(C)Nc1nc(C)cc(N[C@@H](CC(C)C)C(=O)Nc2ccc(OC)cc2)n1", "note": "(stereo partly specified)", "inhibition": 3.9}
{"smiles": "CC(C)c1ccc(-c2noc(SCC(=O)N(C)c3ccc(F)cc3)n2)cc1", "inhibition": 0.23}
{"smiles": "COc1ccccc1NC(=O)Nc1cccc(-c2cccc(-c3nc4cc(C(F)(F)F)ccc4[nH]3)c2)c1", "inhibition": -0.1}
{"smiles": "Cn1c(N)cc(-c2ccc(Br)cc2)c2c(=O)nc(N)nc1-2", "inhibition": 4.96}
{"smiles": "CCCCCCCN1CC[C@@H](CCCc2ccnc3ccc(OCCN4CCOCC4)cc23)[C@@H](CC)C1", "inhibition": 7.56}
{"smiles": "CCCCc1cc(NCc2ccncc2)nc(Nc2cccc(OC)c2)n1", "inhibition": 10.9}
{"smiles": "FC(F)(F)Oc1ccc(-c2cnc3ccc(NCc4ccncc4)nn23)cc1", "inhibition": 3.58}
{"smiles": "O=C(NC1CCC1)C1CCN(C(c2ccccc2)c2cc(F)cc(F)c2)CC1", "note": "(stereo unspecified)", "inhibition": 7.32}
{"smiles": "Cc1nc(NCc2ccccc2)cc(NCC(O)c2ccc(O)cc2)n1", "note": "(stereo unspecified)", "inhibition": 8.57}
{"smiles": "CC[C@H](NC(=O)c1c(CN2CCC(N3CCCCC3)CC2)c(-c2ccccc2)nc2c(Cl)c(O)ccc12)c1ccccc1", "inhibition": 6.81}
